The results in this text go back to PubChem BioAssay AID1259343 (VanderVen Lab, College of Veterinary Medicine, Cornell …, 2017).

In all, about 6,200 compounds went through this assay and about 2,900 (47%) were called active. The set was probably picked from earlier hits. This is one part of the list. Values without a mark were called inactive. Rule as the data show it: active = inhibition above about 50%; inactive = the rest.

The test in a line: Mycobacterium tuberculosis growth inhibition, primary screen (AID 1259343). The following applies: inhibition: at 10 µM, stronger effect = higher value; outcome: 10 uM.
Consider `CCOC(=O)CNC(=O)CSc1ncnc2c1nnn2Cc1ccc(F)cc1`, for which the inhibition was -15.9%.

For the compound `c1ccc(-c2cnc(CN3CCSc4ccccc43)o2)cc1`, the inhibition was 26%.

With `c1ccc(CCCCc2nn3c(C4CC4)nnc3s2)cc1`, the inhibition was 34.8%.

Consider `Cc1ccc(S(=O)(=O)N=[N+]([O-])C2([N+](=O)[O-])COC(C)OC2)cc1` (centres undefined), for which the inhibition is 102% (active).

For the compound `CSc1nnc(SCc2cc(C)no2)s1`, the inhibition was 27.2%.

Turning to `O=[N+]([O-])c1cccnc1Oc1ccc(Oc2ccccc2)cc1`, the inhibition is 94.5% (active).

For `Clc1ccc(-c2noc(COc3ccc4c(c3)OCO4)n2)cc1`, the inhibition is 18.1%.

For the compound `CCCCN(C(=O)c1nc2nccc(C)n2n1)c1ccccc1`, the inhibition was -8.51%.

In the case of `CN(C)CCNc1cc(-c2ccccc2)nc2c(-c3ccccc3)cnn12`, the inhibition is 70.7% (active).

`Fc1ccc(-c2[nH]ncc2CN2CCC(c3ccccc3F)C2)c(F)c1` (centres undefined): the inhibition was 84.8% (active).

For the compound `COc1cc2c(cc1O)C(SC)=NC(C)(C)C2`, the inhibition is 55.5% (active).

`C=C(Br)Cn1c(-c2cccs2)nc2ccccc21`: the inhibition was 4.18%.

As for `COc1ccc(-c2csc(NC3CCCC3)n2)c(OC)c1`, the inhibition was 16.6%.

For `Oc1ccc2oc3c(c2c1)CCCC3`, the inhibition is 44.4%.

Turning to `CCOC(=O)C1=C(O)/C(=C\c2cccc(C)n2)SC1=Nc1cccc(F)c1`, the inhibition was -12.2%.

As to `COC(=O)c1ccc(Nc2ccc(OCC3CCCO3)cc2)nn1` (centres undefined), the inhibition is 93.6% (active).

Take `CN(CCCC(=O)Nc1ccc2[nH]c(=S)oc2c1)C(=O)OC(C)(C)C`: the inhibition is 73.7% (active).

For `O=C(NCc1ccc(S(=O)(=O)N2CCCCC2)cc1)NCc1cccc(C(F)(F)F)c1`, the inhibition is 91.4% (active).

As for `N#Cc1cc2c(nc1SCC(=O)OCc1ccccc1)CCC2`, the inhibition was 41.5%.

For `CNC(=O)C1Sc2nc3scc(-c4ccccc4)c3c(=O)n2N=C1C` (centres undefined), the inhibition is 41.4%.

Take `Cc1csc(C(C)NCc2ccc(OCC(C)C)cc2)n1` (centres undefined): the inhibition is 51.6% (active).

`Cc1ccc(-c2cc(CNCc3ccco3)no2)c(C)c1`: the inhibition was 27.2%.

Consider `CNC(=O)c1ccc(N2CC=C(c3ccc(O)cc3)CC2)nn1`, for which the inhibition was 91.4% (active).

For `C=CCN=c1scc(-c2ccc(C)cc2)n1N=Cc1ccc(F)cc1`, the inhibition is -4.92%.

Consider `CC(C)Oc1ccc(C(=O)NCc2cccs2)cc1`, for which the inhibition is 34.9%.

With `COc1ccc(N=c2scc(-c3cc4ccccc4o3)n2CC2CCCO2)cc1` (centres undefined), the inhibition is 77% (active).

`Fc1ccc(-n2nnc3c(SCc4cccc(F)c4)ncnc32)cc1`: the inhibition is -31.5%.

`Cc1cccc(CN(CCN2CCOCC2)Cc2ccc(C(O)(c3cccc(F)c3)c3cccc(F)c3)o2)c1`: the inhibition is 17.9%.

Turning to `CCc1ccc(-c2nc(SC3CCCCC3=O)n[nH]2)cc1` (centres undefined), the inhibition was 57.1% (active).
